Reference: PubChem BioAssay (NCATS)
Values joined by “and” are separate entries in the source; they are usually repeats but may differ in a detail not shown here. Identical values can stand only once. Results filed as inconclusive are left out. Active and inactive are the calls of the source. Calls come from the whole dose curve; as a rule, active = well fitted inhibition curve with a large enough effect; inconclusive = small, poorly fitted or top-dose-only effect; inactive = no such curve, though single readings can be large or run the other way.

Tested on: not listed separately
Experiment: Primary qHTS for inhibitors of nuclear receptor binding SET domain protein 2 (NSD2) in an RCH-ACV wild type WT cells (2C) (AID 1645877); note: nearly all actives have a fitted effect of over 70% in size; note: potency is the fitted concentration of half-maximal effect; for activity change, negative = cell killing: % is set by controls: 0 for no effect and ±100 for the full control effect
Details: RCH-ACV (leukaemia line) NSD2 WT (2C) viability, CellTiter-Glo, 72 h; series mostly up to 44.9 µM; activity change, negative = cell killing: at the top concentration
For O=[N+]([O-])c1ccc(-[n+]2nc(-c3ccccc3)nn2-c2ccc(I)cc2)cc1, the “activity change, negative = cell killing” value was -15.9% (inactive). In the case of COc1ccccc1NC(=O)Nc1ccc2ccccc2c1, the Potency is reported as 2.9 µM (active). In the case of C=C(C)C(=O)OC1[C@@H]2C(=C)C(=O)O[C@@H]2C[C@@H](C)[C@@H]2C=CC(=O)[C@@]12C (stereo partly specified), the Potency is reported as 10.1 µM (active). With CCC(C)n1cc(C)c2c(C(=O)NCc3c(C)cc(C)[nH]c3=O)cc(-c3ccc(N4CCNCC4)nc3)cc21 (stereo unspecified) the Potency was 14.5 µM (active). With Cn1c(NC[C@@H](N)Cc2ccccc2)nc(-c2ccncc2)c(-c2ccc3ccccc3c2)c1=O the Potency was 26.3 µM (active). With CC1(C)CC[C@]2(C(=O)OC3OC(CO)C(O)C(O)C3O)CC[C@]3(C)C(=CCC4[C@@]5(C)CC[C@H](OC6OC(C(=O)O)C(O)C(O)C6O)C(CO)(CO)C5CC[C@]43C)[C@@H]2C1 (stereo partly specified) the Potency was 0.435 µM (active). With Nc1ncnc2c1ncn2[C@@H]1O[C@H](CO)C[C@H]1O the Potency was 5.78 µM (active). In the case of CCOC(=O)c1cnn(-c2ccc(NC(=O)C(Cl)=C(Cl)Cl)cc2)c1C(F)(F)F, the Potency is reported as 6.49 µM (active). In the case of CC(=O)N1c2ccc(-c3ccc(C(=O)O)cc3)cc2C(Nc2ccc(Cl)cc2)CC1C (stereo unspecified), the Potency is reported as 0.0205 µM (active). In the case of COc1ccc(C(=O)N(CCC(C)C)Cc2nc(C)c(C)n2Cc2ccccc2C)c(OC)c1, the Potency is reported as 11.5 µM (active). With O=C(Nc1ccc(F)cc1)N1CCc2ccccc2C1c1ccc(C(F)(F)F)cc1 (stereo unspecified) the Potency was 18.3 µM (active). In the case of C[C@@H]1COCCN1c1cc(C2(S(C)(=N)=O)CC2)nc(-c2ccnc3[nH]ccc23)n1 (stereo partly specified), the Potency is reported as 662 nM (active) and 2.31 µM (active). In the case of Cc1ccc(C(=O)N2CCN(c3ccc([N+](=O)[O-])cc3)CC2)cc1Cl, the Potency is reported as 11.5 µM (active). For CN(C)C(=O)c1cc2cnc(Nc3ccc(N4CCNCC4)cn3)nc2n1C1CCCC1, the Potency was 5.15 µM (active). In the case of C=C1/C(=C/C=C2\CCC[C@]3(C)[C@@H]([C@H](C)/C=C/C(=O)C4CC4)CC[C@@H]23)C[C@@H](O)C[C@@H]1O, the Potency is reported as 23 µM (active). In the case of CC1OC2OC3C(OCC(O)C3O)OC(=O)C34CCC(C)(C)CC3C3=CCC5C6(C)CC(O)C(OC7OC(CO)C(O)C(O)C7OC7OCC(OC(=O)CC(C)(O)CC(=O)OC1C(OC1OCC(O)C(O)C1O)C2O)C(O)C7O)C(C)(CO)C6CCC5(C)C3(C)CC4O (stereo unspecified), the Potency is reported as 3.17 µM (active). For CC(C)(C)c1ccc(-c2nc3ccccc3[nH]2)cc1, the Potency was 6.32 µM (active). For CCN1CCN(Cc2ccc(-c3cc4c(NC(C)c5ccccc5)ncnc4[nH]3)cc2)CC1 (stereo unspecified), the Potency was 5.78 µM (active). With CN1CCN(C(=O)c2ccc(Nc3nccc(-c4cccs4)n3)cc2Cl)CC1 the Potency was 6.49 µM (active). For Cc1ccc2c(Nc3ccc(Cl)cc3)nccc2c1Nc1ncccc1-c1ncnc2nc[nH]c12, the Potency was 20.6 µM (active). For COc1ccccc1-c1cc(Nc2cccc(CS(N)(=O)=O)c2)ncn1, the Potency was 2.9 µM (active). For CC1(C)CC23[C@@H]4CC(=O)[C@@H]2COC(=O)[C@@H]3CC[C@H]41, the Potency was 7.28 µM (active). For CN(CCCNC(=O)c1ccc2nc3c(c(Cl)c2c1)CCCC3)Cc1ccccc1, the Potency was 8.17 µM (active). For C=CC(=O)Nc1cc(Nc2nccc(-c3cn(C)c4ccccc34)n2)c(OC)cc1N(C)CCN(C)C, the Potency was 2.95 µM (active). With CCN(CCCOc1ccc2c(Nc3cc(CC(=O)Nc4cccc(F)c4)[nH]n3)ncnc2c1)CCOP(=O)(O)O the Potency was 32.5 nM (active) and 37.2 nM (active). With O=C(NC(NC(=S)Nc1ccc(F)c([N+](=O)[O-])c1)C(Cl)(Cl)Cl)C(c1ccccc1)c1ccccc1 (stereo unspecified) the Potency was 20.6 µM (active). For Cc1[nH]c(/C=C2\C(=O)Nc3ccc(F)cc32)c(C)c1C(=O)NC[C@H](O)CN1CCOCC1, the Potency was 6.49 µM (active) and 10.5 µM (active). For CCCCn1c(-c2ccccc2)nc(-c2ccccc2)c1CN(Cc1ccc2c(c1)OCO2)Cc1ccc2c(c1)OCO2, the Potency was 18.3 µM (active). In the case of COc1ccc(CNC(=O)Nc2ncc([N+](=O)[O-])s2)cc1, the Potency is reported as 18.6 µM (active). For O=C(NCc1ccc(Oc2ccccc2)cc1)c1nc(-c2cc(Br)c(O)c(Br)c2)no1, the Potency was 20.5 µM (active).

Molecular target: Catechol O-methyltransferase (Homo sapiens) (UniProt P21964)
Sequence (P21964 whole entry, looked up): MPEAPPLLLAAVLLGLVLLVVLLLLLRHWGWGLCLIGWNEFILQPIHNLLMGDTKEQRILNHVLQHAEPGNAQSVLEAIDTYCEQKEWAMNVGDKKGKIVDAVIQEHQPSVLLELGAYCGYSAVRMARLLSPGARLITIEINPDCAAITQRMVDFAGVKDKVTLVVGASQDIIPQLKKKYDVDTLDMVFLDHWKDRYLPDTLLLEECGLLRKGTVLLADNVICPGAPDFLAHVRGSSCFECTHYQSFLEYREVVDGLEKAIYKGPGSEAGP
Experiment: Confirmatory Screen for Target Class Profiling of Small Molecule Inhibitors of Methyltransferases (AID 1745852)
Details: MTase-Glo luminescence, SAH detection, recombinant enzyme; measured here: COMT max response; stronger effect = lower value
Compound O=[N+]([O-])c1ccc(-[n+]2nc(-c3ccccc3)nn2-c2ccc(I)cc2)cc1 has an activity of -47.4%. Work on COc1ccc(C(=O)N(CCC(C)C)Cc2nc(C)c(C)n2Cc2ccccc2C)c(OC)c1 yielded an activity of -8.43%. CC(C)(C)c1ccc(-c2nc3ccccc3[nH]2)cc1 showed an activity of -68.9%. For COc1cc(O)c(C(=O)CCc2ccc(O)cc2)c(O[C@@H]2O[C@H](CO)[C@@H](O)[C@H](O)[C@H]2O)c1, the activity was -69.8%. For CN1CCN(C(=O)c2ccc(Nc3nccc(-c4cccs4)n3)cc2Cl)CC1, the activity was -2.55%. In the case of O=C(NCc1ccc(Oc2ccccc2)cc1)c1nc(-c2cc(Br)c(O)c(Br)c2)no1, the activity is reported as -16.2%.
